In the test the target is T1, ACLY (UniProt P53396).
T1 sequence (whole entry): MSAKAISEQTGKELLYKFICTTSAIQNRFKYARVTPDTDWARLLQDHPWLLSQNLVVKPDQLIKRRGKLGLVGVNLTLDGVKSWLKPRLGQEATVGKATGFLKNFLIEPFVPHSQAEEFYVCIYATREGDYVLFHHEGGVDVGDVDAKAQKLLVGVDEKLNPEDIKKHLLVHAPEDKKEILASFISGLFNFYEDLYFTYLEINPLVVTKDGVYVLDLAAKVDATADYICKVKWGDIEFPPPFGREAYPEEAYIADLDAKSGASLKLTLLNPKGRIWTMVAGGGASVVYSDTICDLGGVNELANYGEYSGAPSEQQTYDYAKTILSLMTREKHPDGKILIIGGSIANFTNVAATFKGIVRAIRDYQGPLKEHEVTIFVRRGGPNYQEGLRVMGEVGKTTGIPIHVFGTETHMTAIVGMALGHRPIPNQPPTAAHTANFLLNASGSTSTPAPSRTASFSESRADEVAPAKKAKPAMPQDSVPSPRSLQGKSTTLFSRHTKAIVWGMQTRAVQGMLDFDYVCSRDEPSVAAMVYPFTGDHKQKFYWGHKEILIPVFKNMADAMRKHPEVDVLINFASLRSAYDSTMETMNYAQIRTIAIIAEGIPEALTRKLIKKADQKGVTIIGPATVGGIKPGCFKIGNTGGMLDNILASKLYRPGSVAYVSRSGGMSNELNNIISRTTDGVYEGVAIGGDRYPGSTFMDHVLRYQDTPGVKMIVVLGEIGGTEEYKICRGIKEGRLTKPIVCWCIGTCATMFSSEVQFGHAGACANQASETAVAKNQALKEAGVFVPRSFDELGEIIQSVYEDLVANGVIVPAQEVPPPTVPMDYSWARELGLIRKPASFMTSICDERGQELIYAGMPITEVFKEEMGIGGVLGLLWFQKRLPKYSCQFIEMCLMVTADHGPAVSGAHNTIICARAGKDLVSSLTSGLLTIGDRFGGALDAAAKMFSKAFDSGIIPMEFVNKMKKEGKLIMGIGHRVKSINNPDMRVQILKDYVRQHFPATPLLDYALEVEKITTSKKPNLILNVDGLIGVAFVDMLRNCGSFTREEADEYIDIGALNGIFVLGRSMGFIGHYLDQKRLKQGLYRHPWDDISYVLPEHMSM
Put plainly: NP40-soluble protein abundance relative to vehicle (solubility fold change) (ratio); higher = more soluble protein in presence of GTP. On the procedure: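 Solubility proteome profiling in Jurkat crude lysate. Lysate was treated with Mg-GTP (0.1-10 mM) for 10 min at room temperature and 3 min at 37 °C, then solubilised with 0.8% NP40 and benzonase, followed by ultracentrifugation. Proteins were quantified by TMT10 LC-MS/MS; the value is the NP40-soluble abundance relative to the NP40-processed vehicle, from 3 independent experiments.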

Structures are written as SMILES. ± gives the standard deviation of the averaged measurements. About 5,400 targets were measured; listed, in parts, are those with the largest changes and a random draw of the rest.

As for `Nc1nc2c(ncn2[C@@H]2O[C@H](COP(=O)(O)OP(=O)(O)OP(=O)(O)O)[C@@H](O)[C@H]2O)c(=O)[nH]1` [guanosine triphosphate], the NP40-soluble protein abundance by setting is: (concentration: 0.1mM) 1.06 ± 0.044; (concentration: 0.5mM) 1.08 ± 0.088; (concentration: 1mM) 0.972 ± 0.084; (concentration: 2mM) 0.968 ± 0.11; (concentration: 4mM) 0.991 ± 0.084; (concentration: 6mM) 0.963 ± 0.11. The NP40-soluble protein abundance is, setting by setting: (concentration: 8mM) 0.97 ± 0.065; (concentration: 10mM) 0.906 ± 0.07.

The record behind these values is the supplement of paper PMC6411743.
